We go through 7 molecules from PubChem BioAssay (NCI).

Some test systems named below: OVCAR-8 ovarian; OVCAR-5 ovarian; OVCAR-4 ovarian; SK-OV-3 ovarian; HS 578T breast; NCI/ADR-RES ovarian; T-47D breast; BT-549 breast; MDA-MB-435 melanoma; SW-620 colon; MCF7 breast; HCT-116 colon; HCC-2998 colon; KM12 colon; IGROV1 ovarian; OVCAR-3 ovarian.
Common to all, as to experiment: NCI-60 one-dose screen, 48 h (100 = growth as untreated, 0 = no growth, -100 = all killed)
Holding throughout (conditions): 10 µM unless noted

The structures appear in SMILES notation. The panel holds about 83,000 compounds, 20% with a hit somewhere; the sample as a whole holds those more often.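 Compound tested at a single concentration for 48 hours in 96-well plates; a percent growth value below 10 was scored as active.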 Values without a mark were called inactive. Active and inactive are the calls of the source.

Take `CCOC(=O)c1c(C)c(C(=O)OCC)n(C)c1C`: the growth in the test with OVCAR-8 ovarian was 120%; in the test on OVCAR-5 ovarian, 114%; in the test with OVCAR-4 ovarian it was 101%; in the test with SK-OV-3 ovarian, 98%; with HS 578T breast it was 92.6%; in the test on NCI/ADR-RES ovarian it was 118%. In addition, the growth in the test on T-47D breast was 90.7%; with BT-549 breast it was 91.5%; in the test with MDA-MB-435 melanoma it was 101%; in the test with SW-620 colon, 94.5%; with MCF7 breast it was 127%; with HCT-116 colon, 97.9%. For the same molecule, the figures for the growth in the test with HCC-2998 colon and with KM12 colon were 110% and 112%, respectively.
Turning to `Cc1nn(-c2ccc(Cl)cc2)c2nc3c(nc12)C(=O)c1ccccc1-3`, the growth in the test on OVCAR-5 ovarian was 90.8%; in the test with OVCAR-4 ovarian, 34.5%; in the test with SK-OV-3 ovarian, 32.7%; in the test with IGROV1 ovarian it was 77.3%; in the test with OVCAR-3 ovarian, 62.8%; in the test with HS 578T breast, 63.7%. Moreover, the growth with NCI/ADR-RES ovarian is 62.9%; in the test on T-47D breast, 73.7%; with MDA-MB-435 melanoma, 67.5%; with SW-620 colon it was 83.4%; in the test on MCF7 breast it was 49.1%; in the test with HCT-116 colon, 39.9%. Moreover, the growth in the test with HCC-2998 colon is 52.5%; with KM12 colon it was 78.8%.
On to `Cc1nn(-c2ccccc2)c2ncc3c(c12)C(=O)N(Cc1ccccc1)C3=O`, for which the growth is 63.6% in the test on OVCAR-5 ovarian; -57.8% (active) with OVCAR-4 ovarian; 14.7% with SK-OV-3 ovarian; 14.7% in the test with IGROV1 ovarian; 19.2% in the test on OVCAR-3 ovarian; 22.7% in the test with HS 578T breast. Besides, the growth in the test on NCI/ADR-RES ovarian was 42.1%; in the test on T-47D breast, 43.4%; with BT-549 breast it was 76.4%; with MDA-MB-435 melanoma it was 90.7%; with SW-620 colon, 61%; in the test on MCF7 breast, 58.8%. For the same molecule, the results for the growth in the test on HCT-116 colon, with HCC-2998 colon and in the test on KM12 colon were 10.5%, 63% and 85.8%, respectively.
As for `O=C(OCCBr)c1ccc(Cl)c([N+](=O)[O-])c1`, the growth with OVCAR-8 ovarian was 102%; in the test with OVCAR-5 ovarian it was 108%; in the test with SK-OV-3 ovarian it was 79.4%; with IGROV1 ovarian, 102%; in the test with OVCAR-3 ovarian, -21.3% (active); in the test with HS 578T breast, -29.9% (active). For the same molecule, the growth in the test with NCI/ADR-RES ovarian was 113%; with T-47D breast, -57.2% (active); with BT-549 breast, 107%; in the test on SW-620 colon, 103%; with MCF7 breast, 44.7%; in the test on HCT-116 colon, 92.4%. The figures for the growth in the test on HCC-2998 colon and in the test on KM12 colon were 42.9% and 63.1%, respectively.
On to `COC(=O)[C@]1(CCSC)N[C@H](c2cn(-c3ccccc3)nc2C)[C@@H]2C(=O)N(c3ccc(C)cc3)C(=O)[C@@H]21`, for which the growth in the test with OVCAR-5 ovarian is 94.6%; in the test on OVCAR-4 ovarian it was 112%; in the test with SK-OV-3 ovarian, 98.5%; in the test with IGROV1 ovarian, 115%; with OVCAR-3 ovarian it was 114%; in the test on HS 578T breast, 103%. Further, the growth with NCI/ADR-RES ovarian was 93.4%; in the test on T-47D breast it was 101%; in the test with BT-549 breast, 82.8%; in the test on MDA-MB-435 melanoma it was 105%; in the test on SW-620 colon it was 106%; in the test on MCF7 breast it was 102%. Further, the growth in the test with HCT-116 colon is 92.5%; in the test with HCC-2998 colon, 96.4%; in the test with KM12 colon it was 104%.
`COc1ccc(C(=O)/C=C/c2c(Cl)nc3c(c(C)nn3-c3ccccc3)c2-c2ccc(Br)cc2)cc1`: the growth is 99.6% in the test with OVCAR-5 ovarian; 107% with OVCAR-4 ovarian; 97.3% with SK-OV-3 ovarian; 116% in the test with IGROV1 ovarian; 115% in the test on OVCAR-3 ovarian; 113% in the test on HS 578T breast. Besides, the growth in the test on NCI/ADR-RES ovarian was 108%; in the test with T-47D breast, 100%; with BT-549 breast, 97.5%; in the test on MDA-MB-435 melanoma, 107%; in the test on SW-620 colon, 110%; in the test with MCF7 breast, 96.7%. Besides, the figures for the growth in the test with HCT-116 colon, with HCC-2998 colon and in the test with KM12 colon were 102%, 114% and 109%, respectively.
Take `CC(C)(C)c1cc(O)c(O)c(C(C)(C)C)c1`: the growth in the test on OVCAR-8 ovarian is 39.8%; with OVCAR-5 ovarian, 55.3%; in the test on SK-OV-3 ovarian, 67%; in the test on IGROV1 ovarian it was 49.9%; in the test on OVCAR-3 ovarian it was 20.9%; in the test with HS 578T breast it was 43.6%. The growth was 51.9% in the test on NCI/ADR-RES ovarian; 12.8% in the test with T-47D breast; 19.3% in the test with SW-620 colon; 36.3% in the test with MCF7 breast; 15.8% in the test on HCT-116 colon; 59.5% in the test with HCC-2998 colon. Moreover, the growth in the test with KM12 colon was 48.1%.
